± gives the standard deviation of the averaged measurements.
Each molecule was assayed on MDAMB231 (assay: cell proliferation (confluence) relative to DMSO control; higher = less growth inhibition). Conditions: 5 uM; 6 d.
Protocol: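 Epigenetic chemical probe screen: 15 TNBC cell lines, 500 cells per well in 384-well plates, treated with 5 uM of each of 36 SGC probes for 6 d. Confluency was imaged by IncuCyte ZOOM and normalised to DMSO control wells. Four replicate wells per compound.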
In the case of `COc1ccccc1S(=O)(=O)Nc1ccc2c(c1)CN(C)C(=O)N2`, the cell proliferation is reported as 67.9 ± 8.3%. Molecule `CCn1cc(-c2cccc(C(F)(F)F)c2)c2sc(C(=N)NC3CCS(=O)(=O)CC3)cc2c1=O` has a cell proliferation of 89.7 ± 4%. `CCCc1cc(C)n(C)c(=O)c1CN(C)C(=O)c1cc(-c2ccc(N3CCN(C(C)C)CC3)nc2)cc2c1cnn2C(C)C` showed a cell proliferation of 99.29 ± 0.32%. Molecule `CC[C@H](C)n1cc(C)c2c(C(=O)NCc3c(C)cc(C)[nH]c3=O)cc(-c3ccc(N4CCNCC4)nc3)cc21` has a cell proliferation of 98.5 ± 1.6%. Work on `O=C(NC[C@H](O)CN1CCc2ccccc2C1)c1ccnc(NC2CCC2)c1` yielded a cell proliferation of 45 ± 5.1%. `COc1cc(-c2cn(C)c(=O)c3cnccc23)c(OC)cc1CN(C)C` gave a cell proliferation of 96.6 ± 1.5%. Molecule `COc1cc2c(cc1OCCCN1CCCC1)N=C(N)C21CCC1` has a cell proliferation of 96 ± 1.6%. `O=C([C@@H](Cc1cccc(C(F)(F)F)c1)NS(=O)(=O)c1cc(F)c2c(c1)CCNC2)N1CCCC1` gave a cell proliferation of 87 ± 14%. `COc1c(C)cc(NC(=O)c2nn(Cc3ccc(F)cc3)c3c2CN(C(=O)c2ccc[nH]2)C[C@]3(C)C(N)=O)cc1C` was tested, and the cell proliferation was 95.7 ± 2.2%. `O=C(c1ccc(C(=O)N2CCC(N3CCCC3)CC2)c(Nc2ccccc2)c1)N1CCC(N2CCCC2)CC1` gave a cell proliferation of 99.13 ± 0.17%. With `CCOC(=O)CCNc1cc(N2CCc3ccccc3CC2)nc(-c2cccnc2)n1` the cell proliferation was 98.88 ± 0.33%. For `CNCCN1CCC(OCc2ccccc2)CC1`, the cell proliferation was 82 ± 5.4%. `COc1cc(C#N)ccc1S(=O)(=O)Nc1ccc2c(c1)cc(C)c(=O)n2C` gave a cell proliferation of 95.9 ± 4.5%. With `CCCc1cc(C)[nH]c(=O)c1CNC(=O)c1cc(-c2ccnc(N3CCN(C)CC3)c2)cc2c1cnn2C(C)C` the cell proliferation was 99.683 ± 0.051%. Work on `O=C(NCC(=O)N1CCCC1)Nc1ccc2cnccc2c1` yielded a cell proliferation of 81.5 ± 7.2%. `CC(C)Oc1ccc(-c2c[nH]cc2CN(C)CCO)cc1` gave a cell proliferation of 86.1 ± 7.1%. In the case of `CCC(=O)N1CCOc2c(cc(-c3ccc(OC)c(OC)c3)cc2OC[C@H]2CCCN(C)C2)C1`, the cell proliferation is reported as 79.2 ± 5.1%. In the case of `COc1ccc(CCc2nc3cc(-c4c(C)noc4C)ccc3n2C[C@H](C)N2CCOCC2)cc1Cl`, the cell proliferation is reported as 90.9 ± 1.5%. For `CCOC(=O)CCNc1cc(N2CCc3ccccc3CC2)nc(-c2ccccn2)n1`, the cell proliferation was 31.7 ± 7.8%. With `CN(C)[C@H]1CN(C2CCc3cccc(F)c32)C[C@@H]1c1ccc(N2CCN(S(C)(=O)=O)CC2)cc1` (some centres not stated) the cell proliferation was 99.19 ± 0.27%. Molecule `CCCc1cc(C)[nH]c(=O)c1CNC(=O)c1cc(-c2ccc(N3CCN(C(C)C)CC3)nc2)cc2c1cnn2C(C)C` has a cell proliferation of 57.1 ± 6.4%. In the case of `Clc1cc2c(NC3CCCC3)nnc(-c3ccncc3)c2cc1Cl`, the cell proliferation is reported as 98.72 ± 0.35%. For `Cc1nnc2c3ccccc3c(N[C@@H](C)[C@H](c3ccccc3)N(C)C)nn12` [L-moses], the cell proliferation was 88.6 ± 8.2%. Work on `CC(C)Oc1ccc(-c2c[nH]cc2CN(C)CCN)cc1` yielded a cell proliferation of 46.8 ± 5.9%. `COc1ccccc1C(=O)Nc1cc2c(cc1N1CCCC1)n(C)c(=O)n2C` showed a cell proliferation of 91.8 ± 5.7%. `Cn1cc(CCn2cnc(-c3cnn(C)c3)c2-c2ccc(C#N)cc2)cn1` was tested, and the cell proliferation was 96.4 ± 3.1%. For `CCN(C(=O)CO)[C@H]1CN(/C(=N\C#N)Nc2cccc(OC(F)F)c2)N=C1c1ccc(Cl)c(Cl)c1`, the cell proliferation was 98.31 ± 0.72%. `CCCOc1ccn2c(C(C)=O)cc(-c3ccccc3S(C)(=O)=O)c2c1` gave a cell proliferation of 96.7 ± 2.7%. `Cc1cc(=O)n(C)c2cc(N3C(=O)CC[C@H](NS(=O)(=O)CC(C)C)[C@H]3c3ccc(Cl)cc3)ccc12` was tested, and the cell proliferation was 95.9 ± 3.5%. Work on `CC(C)N(CCCNC(=O)Nc1ccc(C(C)(C)C)cc1)C[C@H]1O[C@@H](n2cc(Br)c3c(N)ncnc32)[C@H](O)[C@@H]1O` yielded a cell proliferation of 99.63 ± 0.16%. `COc1cc2c(NC3CCN(C(C)C)CC3)nc(C3CCCCC3)nc2cc1OCCCN1CCCC1` showed a cell proliferation of 99.05 ± 0.52%. `O=C(/C=C/N1C[C@H]2C[C@@H]1CN2c1ccccn1)c1ccccc1O` showed a cell proliferation of 99.17 ± 0.39%.
